Consider 35 compounds from PubChem BioAssay (Tox21).

Several values for one entry are separate records, joined by “and”; a condition that tells them apart may be missing. Equal entries are not always repeated. Results filed as inconclusive are left out. A call without a number means that no potency is given here. The source holds several records for some structures; these can differ, active in one and inactive in another. Activity calls are given as the source filed them. Unless noted, the call rests on the fitted dose curve.
Potency means the concentration at half of the fitted maximal effect.

One assay is described as follows: qHTS assay for small molecule disruptors of the mitochondrial membrane potential - cell viability (AID 720634). Further: nearly all actives have a fitted effect of over 20% in size.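 On activity change, negative = cytotoxicity: human HepG2 liver cancer cells.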 As to conditions: HepG2 viability, ATP luminescence (CellTiter-Glo), 1 h; series mostly up to 83.2 µM; activity change, negative = cytotoxicity: at the top concentration. The gist of the method: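 After overnight attachment at 37 C, HepG2 cells received compound or DMSO vehicle for 1 hr. Viability is then taken from ATP-driven luminescence following a 30 min room-temperature CellTiter-Glo step.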
A general note: qHTS replaces the single test concentration by a dilution series.
`O=C1C=CC(=O)C=C1`: the Potency entry was “inactive”.
Consider `C=CCc1ccc2c(c1)OCO2`, for which the Potency entry was “inactive”.
For the compound `CCCCOCCOP(=O)(OCCOCCCC)OCCOCCCC`, the Potency was 54.5 µM (active) and inactive.
In the case of `N[C@@H](Cc1ccc(N(CCCl)CCCl)cc1)C(=O)O`, the Potency result was “inactive”.
On the same count and under the same terms, as for `CCC(=O)O[C@H]1CC[C@H]2[C@@H]3CCC4=CC(=O)CC[C@]4(C)[C@H]3CC[C@]12C`, the entry is “inactive”.
Still for that read-out and setting: to `CCOC(=S)S` belongs “inactive”.
Consider `Nn1cnnc1`, for which the Potency entry is “inactive”.
Take `c1ccc(N=Nc2ccccc2)cc1`: the Potency entry is “inactive”.
Regarding `OCC(O)CO`, the Potency result is “inactive”.
Regarding `COc1ccc(C=O)cc1`, the Potency entry was “inactive”.
Same read-out and setting: to `ClC1C(Cl)C(Cl)C(Cl)C(Cl)C1Cl` (centres undefined) belongs “inactive”; to `C[C@]12CCC(=O)C(O)=C1CC[C@@H]1[C@@H]2CC[C@]2(C)C(=O)CC[C@@H]12`, “inactive”.
Regarding `CCN(CC)N=O`, the Potency entry is “inactive”.
As to `CCCCN(CCCC)N=O`, the Potency entry was “inactive”.
Same read-out and setting: as for `C=CCN(CC=C)C(=O)C(Cl)Cl`, the entry is “inactive”; as for `O=C(O)C(F)(F)C(F)(F)C(F)(F)C(F)(F)C(F)(F)C(F)(F)C(F)(F)F`, “inactive”.
On the same count and under the same terms, as for `CCOP(=S)(OCC)O/N=C(\C#N)c1ccccc1`, the entry is “inactive and 54.5 µM (active)”; as for `Nc1ccc(Cl)c(Cl)c1`, “inactive”; as for `N#CCCCl`, “inactive”.
On to `O=[N+]([O-])c1cccc2ccccc12`, for which the Potency result was “inactive”.
Consider `CCN(CC)C(=O)SCc1ccc(Cl)cc1`, for which the “activity change, negative = cytotoxicity” value was -19.2% [at 95.3 µM] (inactive).
With `COP(=O)(OC)OC`, the Potency result was “inactive”.
As to `O=[N+]([O-])c1ccc(O)c([N+](=O)[O-])c1`, the Potency is 10.9 µM (active).
As to `CN(C)C(=O)Nc1ccc(Cl)cc1`, the Potency result is “inactive”.
Consider `Oc1cc(Cl)ccc1Oc1ccc(Cl)cc1Cl`, for which the Potency is 11.1 µM (active).
Take `Nc1ccc(Cl)cc1N`: the Potency entry was “inactive”.
Take `COP(=S)(OC)Oc1cc(Cl)c(Cl)cc1Cl`: the Potency result is “inactive”.
`CC(C)C(=O)OCC(C)(C)C(OC(=O)C(C)C)C(C)C` (centres undefined): the Potency entry is “inactive”.
As for `C#C[C@]1(O)CC[C@H]2[C@@H]3CCC4=CC(=O)CC[C@]4(C)[C@H]3CC[C@@]21C`, the Potency entry was “inactive”.
With `NNC(N)=S`, the Potency entry was “inactive”.
Turning to `Oc1c(Cl)c(Cl)c(Cl)c(Cl)c1Cl`, the “activity change, negative = cytotoxicity” value is -18.4% (inactive).
Regarding `CCCCCCOC(=O)c1ccccc1C(=O)OCCCCCC`, the “activity change, negative = cytotoxicity” value is -15.5% (inactive).
Consider `O=c1oc2ccccc2c(O)c1C(CC(O)c1ccc(-c2ccc(Br)cc2)cc1)c1ccccc1` (centres undefined), for which the Potency is 6.68 µM (active).

A short description of the next assay: qHTS assay for small molecule disruptors of the mitochondrial membrane potential (AID 720635; active means well fitted inhibition curve with a large enough effect in the signal ratio in the repeat runs; the % refers to the signal ratio). The settings on record: HepG2 mitochondrial membrane potential, Mito-MPS dye ratio; series mostly up to 83.2 µM; ratio activity, negative = MMP loss: at the top concentration. Summed up:
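Mitochondrial membrane potential tracked with Mito-MPS dye, red aggregates (ex 540/em 590 nm) against green monomers (ex 490/em 535 nm). Compound treatment 1 hr at 37C, dye 30 min in HepG2.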
On to `O=C1C=CC(=O)C=C1`, for which the Potency result is “inactive”.
As to `CCCCOCCOP(=O)(OCCOCCCC)OCCOCCCC`, the Potency was 27.3 µM (active) and inactive.
Turning to `CCOC(=S)S`, the “ratio activity, negative = MMP loss” value was 10.6% (inactive).
For `Nn1cnnc1`, the “ratio activity, negative = MMP loss” value was 1.5% (inactive).
Consider `c1ccc(N=Nc2ccccc2)cc1`, for which the “ratio activity, negative = MMP loss” value was 14.8% (inactive).
Regarding `OCC(O)CO`, the “ratio activity, negative = MMP loss” value is 22.9% (inactive).
For the compound `c1ccc(NNc2ccccc2)cc1`, the “ratio activity, negative = MMP loss” value was -28.7% (inactive).
On to `C[C@]12CCC(=O)C(O)=C1CC[C@@H]1[C@@H]2CC[C@]2(C)C(=O)CC[C@@H]12`, for which the Potency result is “inactive”.
On to `CCN(CC)N=O`, for which the “ratio activity, negative = MMP loss” value was -8.57% [at 95.3 µM] (inactive).
For `CCCCN(CCCC)N=O`, the Potency result was “inactive”.
Same read-out and setting: to `C=CCN(CC=C)C(=O)C(Cl)Cl` belongs “inactive”.
`CCOP(=S)(OCC)O/N=C(\C#N)c1ccccc1`: the “ratio activity, negative = MMP loss” value is -15.9% (inactive).
For the compound `Nc1ccc(Cl)c(Cl)c1`, the Potency entry is “inactive”.
Regarding `N#CCCCl`, the “ratio activity, negative = MMP loss” value was -9.04% (inactive).
For `CCN(CC)C(=O)SCc1ccc(Cl)cc1`, the Potency is 19.9 µM (active) and 12.2 µM (active).
In the case of `COP(=O)(OC)OC`, the Potency result was “inactive”.
For the compound `O=[N+]([O-])c1ccc(O)c([N+](=O)[O-])c1`, the Potency is 689 nM (active) and 545 nM (active).
Take `CN(C)C(=O)Nc1ccc(Cl)cc1`: the “ratio activity, negative = MMP loss” value is -19.7% (inactive).
Turning to `Oc1cc(Cl)ccc1Oc1ccc(Cl)cc1Cl`, the Potency was 4.22 µM (active) and 352 nM (active).
In the case of `Nc1ccc(Cl)cc1N`, the Potency is 4.5 µM (active) and 770 nM (active).
As to `COP(=S)(OC)Oc1cc(Cl)c(Cl)cc1Cl`, the Potency is 11.9 µM (active) and 29.8 µM (active) and 7.64 µM (active).
As to `NNC(N)=S`, the Potency was 63.5 µM (active) and inactive.
On to `Oc1c(Cl)c(Cl)c(Cl)c(Cl)c1Cl`, for which the Potency is 3.78 µM (active) and 1.53 µM (active).
`CCCCCCOC(=O)c1ccccc1C(=O)OCCCCCC`: the Potency is 27.9 µM (active).
Take `CC(C)N(C(=O)SCC(Cl)=C(Cl)Cl)C(C)C`: the Potency was 13.5 µM (active).
Take `O=c1oc2ccccc2c(O)c1C(CC(O)c1ccc(-c2ccc(Br)cc2)cc1)c1ccccc1` (centres undefined): the Potency was 6.68 µM (active) and 23 µM (active).
